In the supplement of paper PMC7695840:
Structures can show the parent of a compound that is named as a salt.

How the values were obtained:
[1] = system: Staphylococcus aureus MW2 delta-mecA (mecA-); assay: normalized GFP fluorescence (growth of mecA- strain) (fraction of control range); higher = more growth of mecA- strain; conditions: compound concentration: 150 uM; cefoxitin: subinhibitory; fluorescent label: GFP
How it was run: (§1)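 S. aureus MW2 cells, pre-induced, were used as a 1:1 mix of a DsRed strain carrying the gene and a GFP strain lacking it, in LB with a subinhibitory antibiotic dose set each day. At 5 µL/well they were placed onto 150 μM compound (1.5% DMSO) in 1536-well plates, one replicate, and kept unshaken for 20 h at 37 °C, 90% humidity. After DsRed (540/590) and GFP (485/520) reads scaled per plate to single-strain control medians, plates with high untreated ratios and rows with DsRed/GFP >10 were excluded.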

[2] = system: Staphylococcus aureus MW2 (mecA+); assay: normalized DsRed fluorescence (growth of mecA+ strain) (fraction of control range); higher = more growth of mecA+ strain; conditions: compound concentration: 150 uM; cefoxitin: subinhibitory; fluorescent label: DsRed
How it was run: as §1

Structure (SMILES)	normalized GFP fluorescence [1]	normalized DsRed fluorescence [2]
C[N+]1(C)CCCC(OC(=O)C(O)(c2ccccc2)c2ccccc2)C1 (stereo not given)	0.765	0.852
C[N+]1(C)[C@@H]2CC[C@H]1C[C@@H](OC(=O)C(CO)c1ccccc1)C2 (stereo not given in full)	0.479	0.574
CC(=O)OC1CN2CCC1CC2 (stereo not given)	0.565	0.665
CCC(COC(=O)c1cc(OC)c(OC)c(OC)c1)(c1ccccc1)N(C)C (stereo not given) [Trimebutine]	0.293	0.646
C=C1C[C@@H]2[C@H](CC[C@]3(C)C(=O)CC[C@@H]23)[C@@]2(C)C=CC(=O)C=C12 [Exemestane]	0.367	0.545
CC(C)c1cccc(C(C)C)c1O	0.257	0.882
CC(C)CC(N(C)C)C1(c2ccc(Cl)cc2)CCC1 (stereo not given)	0.0915	
C[C@H]1CNCCc2ccc(Cl)cc21 [Lorcaserin HCl]	0.467	0.636
CC[C@@H](CO)NC(=O)[C@@H]1C=C2c3cccc4c3c(cn4C)C[C@H]2N(C)C1	0.269	0.713
O=C(O)CCCc1ccc(N(CCCl)CCCl)cc1	0.418	1.38
CC(C)N(CCNC(=O)CN1CCCC1=O)C(C)C [Pramiracetam]	0.568	0.402
CC(NC(C)(C)C)C(=O)c1cccc(Cl)c1 (stereo not given)	0.332	0.882
C[C@@H]1O[C@@H](O[C@@H]2C=C3CC[C@@H]4[C@H](CC[C@]5(C)[C@@H](c6ccc(=O)oc6)CC[C@]45O)[C@@]3(C)CC2)[C@H](O)[C@H](O)[C@H]1O	0.198	0.926
NC(=O)C[S@@+]([O-])C(c1ccccc1)c1ccccc1	0.234	1.11
O=[N+]([O-])O[C@@H]1CO[C@H]2[C@@H]1OC[C@@H]2O	0.742	1.13
Nc1ccncc1	0.334	0.715
C[C@@H]1[C@H](O)[C@@H](C)/C=C/C=C/CC/C=C/C=C/C=C/C=C/[C@H](O[C@H]2O[C@@H](C)[C@H](O)[C@@H](N)[C@H]2O)C[C@@H]2O[C@](O)(C[C@@H](O)[C@H](O)CC[C@@H](O)C[C@@H](O)C[C@@H](O)CC(=O)O[C@H]1C)C[C@H](O)[C@H]2C(=O)O [Nystatin (Fungicidin)]	0.00493	0.585

Structure (SMILES)	normalized GFP fluorescence [1]	normalized DsRed fluorescence [2]
NCCCNCCSP(=O)(O)O	0.429	0.76
N[C@@H](Cc1ccc(N(CCCl)CCCl)cc1)C(=O)O	0.309	0.612
CC(=O)O[C@H]1C[C@H](O[C@H]2[C@@H](O)C[C@H](O[C@H]3[C@@H](O)C[C@H](O[C@H]4CC[C@@]5(C)[C@H](CC[C@@H]6[C@@H]5C[C@@H](O)[C@]5(C)[C@@H](C7=CC(=O)OC7)CC[C@]65O)C4)O[C@@H]3C)O[C@@H]2C)O[C@H](C)[C@H]1O[C@@H]1O[C@H](CO)[C@@H](O)[C@H](O)[C@H]1O	0.391	0.766
O=P1(N(CCCl)CCCl)NCCCO1 (stereo not given)	0.58	0.629
CNC(C)[C@H](O)c1ccccc1 (stereo not given in full)	0.353	0.809
CC(C)N(CCC(C(N)=O)(c1ccccc1)c1ccccn1)C(C)C (stereo not given)	0.541	0.697
CCCN1C[C@H](CSC)C[C@@H]2c3cccc4[nH]cc(c34)C[C@H]21 [Pergolide mesylate]	0.105	1.03
CNCC(=O)c1ccc(O)c(O)c1 [Adrenalone HCl]	0.708	0.797
Oc1cccc2cccnc12	0.00976	0.0478
CC(NC(C)(C)C)C(=O)c1cccc(Cl)c1 (stereo not given) [Amfebutamone (Bupropion)]	0.395	0.602
C[C@]12CC[C@H]3[C@@H](CC[C@@]45O[C@@H]4C(O)=C(C#N)C[C@]35C)[C@@H]1CC[C@@H]2O	0.134	1.06
C#CCN(C)[C@H](C)Cc1ccccc1	0.853	0.547
C[N+]12CCC(CC1)C(OC(=O)C(O)(c1ccccc1)c1ccccc1)C2 (stereo not given)	0.468	0.579
CNCC(O)c1ccc(O)cc1 (stereo not given) [Synephrine (Oxedrine)]	0.516	0.777
CC(C)C[C@H]1C(=O)N2CCC[C@H]2[C@]2(O)O[C@](NC(=O)[C@@H]3C=C4c5cccc6[nH]c(Br)c(c56)C[C@H]4N(C)C3)(C(C)C)C(=O)N12	0.246	1.03
CC(C)[N+](C)(CCC(C(N)=O)(c1ccccc1)c1ccccc1)C(C)C	0.202	0.447
